Among all 350,000 compounds or so, about 7,000 (2%) were called active. Only a selection was taken, and actives are over-represented in it overall. Values without a mark were called inactive. Rule as the data show it: active = activation above about 40%; inconclusive = no clear call, values can overlap the other calls; inactive = below that.

This assay is described as follows: raisers of Bmi1 knock-in reporter signal – mouse ES cells, Bmi1 luciferase knock-in, single point, esBAF inhibitor project, primary screen (AID 602393).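 Also: 0% = median of the plate's neutral control wells and 100% = double that signal; a rise in the Bmi1 reporter signal indicates esBAF inhibition.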 As to conditions: 24 h, at 12.5 µM, active compounds read high, 100% = twice the neutral-well signal.
Consider `O=C(CSc1nc2ccccc2c(=O)n1-c1ccccc1F)N1CCOCC1`, for which the reporter increase was -4.38%.

With `COc1ccc(-c2csc(Nc3ccc(O)cc3)n2)cc1`, the reporter increase was 78.7% (active).

Take `O=C(Nc1ccccc1)Nc1ccc2c(c1)[C@@H]1C[C@@H](CC(=O)N3CCCCC3)O[C@H](CO)[C@@H]1O2`: the reporter increase is -0.639%.

For the compound `COCC(=O)Nc1ccc2c(c1)C(=O)N(C)C[C@H](OC)[C@@H](C)CN(CC1CC1)[C@@H](C)CO2`, the reporter increase was -0.99%. The figure for `O=C(Nc1ccc(N2CCOCC2)cc1)c1ccc2c(c1)OCO2` is 39.9%. In the case of `O=C(NCc1ccccc1)C1CCN(C(=O)Cc2ccccc2)CC1` it was 1.43%; in that of `O=C(Nc1cc(F)ccc1F)c1ccc2c(=O)n3c(nc2c1)CCC3`, 54.2% (active). Turning to `O=C(NNC(=O)c1ccc2ccccc2c1)c1ccc(Cl)cc1`, the reporter increase was -2.35%. For `Cc1nn(C(=O)c2ccoc2C)c(N)c1-c1ccccc1`, the reporter increase was 78.5% (active). `Cc1ccc(NC(=O)NC2CCCCC2)cc1S(=O)(=O)N1CCOCC1`: the reporter increase is -1.63%. For the compound `COc1ccc(-c2cnc3c(c2)C(=O)N([C@@H](C)CO)C[C@@H](C)[C@H](CN(C)C(=O)C2CCCCC2)O3)cc1`, the reporter increase is 2.07%. As for `Cc1ccccc1S(=O)(=O)NCC[C@@H]1CC[C@H](NC(=O)C2CCC2)[C@@H](CO)O1`, the reporter increase is -0.558%. As for `COCc1cn(CC[C@H]2CC[C@H](NC(=O)Cc3cccnc3)[C@H](CO)O2)nn1`, the reporter increase is 1.37%. In the case of `Cn1c(NN)nc2sc3c(c2c1=O)CCC3` it was -3.52%. For `COc1cccc(C(NC(C)=O)c2nc(-c3cnc4ccccc4c3)cs2)c1` (centres undefined), the reporter increase is -2.81%. The figure for `O=C(NCC[C@@H]1CC[C@H](NS(=O)(=O)c2cccc(F)c2)[C@H](CO)O1)c1cnccn1` is -3.13%; for `N#CC(=C1SC=CS1)c1nc(-c2ccccc2)cs1` it is 56.6% (active); for `CCNC(=O)C[C@@H]1CC[C@H]2[C@@H](COc3ccc(NC(=O)c4ccccc4Cl)cc3C(=O)N2C)O1` it is 2.25%.

For the compound `COc1ccc(/C=N/NC(=O)C2CC2)c(OC)c1OC`, the reporter increase is -5.72%.

Consider `O=C(CN1CCOCC1)N[C@@H]1CC[C@@H](CCn2cc(C3CCCCC3)nn2)O[C@@H]1CO`, for which the reporter increase was -5.48%. Turning to `Cc1cc(NC(=O)COc2ccccc2C#N)no1`, the reporter increase was 70% (active). With `O=C(c1cccc(F)c1)N1CC[C@@H]2[C@@H](CO)Nc3ccc(C#Cc4cccc(F)c4)cc3[C@@H]21`, the reporter increase was 2.36%. For the compound `O=C(c1c(Cl)nc2sccn12)N1CCCc2ccccc21`, the reporter increase is -5.89%. On to `C[C@@H]1CN([C@@H](C)CO)S(=O)(=O)c2ccc(C#Cc3ccccc3)cc2O[C@@H]1CN(C)C(=O)C1CC1`, for which the reporter increase was -5.48%. For the compound `C[C@H]1CN([C@@H](C)CO)C(=O)CCCn2cc(nn2)CO[C@H]1CN(C)C(=O)Nc1ccc(F)cc1`, the reporter increase is -7.14%. For `CCC(=O)N1[C@@H]2c3ccc(-c4ccc(F)cc4)c(=O)n3C[C@H]1[C@H](CO)[C@H]2C(=O)N(C)C`, the reporter increase is -3.81%.

On to `O=C(NNC(=S)NC1CCCCC1)c1ccccc1Cl`, for which the reporter increase was 12.8%.

Consider `Cc1ccc(S(=O)(=O)N(C)C[C@@H]2OCCCC[C@@H](C)Oc3ccc(NC(=O)Nc4ccc(C(F)(F)F)cc4)cc3C(=O)N([C@@H](C)CO)C[C@@H]2C)cc1`, for which the reporter increase was 1.3%.

With `C[C@@H](NC(=O)[C@@H]1[C@@H](CO)[C@@H]2Cn3c(ccc(C4=CCCCC4)c3=O)[C@@H]2N1C)c1ccccc1`, the reporter increase was 1.48%. As for `Cc1ccc(CNC(=O)CCNC(=O)Cn2ccc3ccccc3c2=O)cc1`, the reporter increase was -7.21%. Consider `Cc1cccc(C(=O)Nc2ccc(Oc3cnccn3)cc2)c1`, for which the reporter increase was 45% (active). Consider `COc1ccc(N2C(=O)CN=C2Nc2cccc(C)c2C)cc1OC`, for which the reporter increase is -1.36%. The figure for `COc1ccc(NC(=O)N(C)C[C@@H]2Oc3ccc(NC(=O)Cn4cnnn4)cc3C(=O)N([C@H](C)CO)C[C@@H]2C)cc1` is 1.18%; for `Cc1ccc(C)c(N2CCN(C(=O)CCc3nc(-c4cccc(C(F)(F)F)c4)no3)CC2)c1` it is 61.9% (active). As for `C[C@H](CO)N1C[C@H](C)[C@@H](CN(C)C(=O)C2CCC2)Oc2cc(C3=CCCCC3)ccc2S1(=O)=O`, the reporter increase was 0.47%. Turning to `CCCNC(=O)N(C)C[C@H]1Oc2ncc(C#C[C@@H](C)O)cc2C(=O)N([C@@H](C)CO)C[C@@H]1C`, the reporter increase was -6.34%. For the compound `Cc1ccc(S(=O)(=O)/N=C(/Nc2ccccn2)c2ccc(Cl)cc2)cc1`, the reporter increase is 45.6% (active). `COc1ccccc1-c1noc(CSc2nc(C)cc(=O)[nH]2)n1`: the reporter increase was -5.13%.

On to `COc1ccc(-n2nc(C(=O)NCC(=O)N3CCC(C(N)=O)CC3)c3ccccc3c2=O)cc1OC`, for which the reporter increase was -4.41%.

On to `COc1ccccc1-c1cccc(-c2nc(C(=O)N3CCN(C)CC3)cc3c2[C@H](CCO)N([S@@](=O)C(C)(C)C)C3)c1`, for which the reporter increase is -0.462%. Consider `Cc1ccc(-c2ccc3c(c2)O[C@H](CN(C)C(=O)Nc2ccccc2)[C@@H](C)CN([C@@H](C)CO)S3(=O)=O)cc1`, for which the reporter increase was -1.56%. For `COc1ccccc1N1CCN(C(=O)Cn2nnc(-c3cccs3)n2)CC1`, the reporter increase is 3.41%. In the case of `CNC[C@H]1Oc2cc(-c3cccnc3)ccc2S(=O)(=O)N([C@@H](C)CO)C[C@H]1C` it was 3.67%; in that of `CCCNC(=O)N1C[C@H](O)COC[C@H]2O[C@@H](CC(=O)NCc3ccncn3)CC[C@@H]21`, -2.02%.

In the case of `Cc1ccc(NC(=O)CN2CCc3ccccc3C2)cc1C`, the reporter increase is 8.63%. `CCCCN(CC)CCCNC(=O)c1ccc(CSc2nc3ccncc3[nH]2)cc1`: the reporter increase was 0.105%. Take `COc1ccc2[nH]cc(CCN3C(=O)c4ccc(C(=O)O)cc4C3=O)c2c1`: the reporter increase was 77% (active). Regarding `N#C[C@H]1[C@@H](c2ccc(-c3ccccc3F)cc2)[C@H](CO)N1C(=O)c1ccccn1`, the reporter increase was -5.75%. As for `O=C(CNC(=O)c1cccs1)N/N=C/c1cccc(Br)c1`, the reporter increase was -3.05%.

The values above are taken from PubChem BioAssay AID602393 (Broad Institute, 2012).
